The source of these data is the supplement of paper PMC7411054.

Counter-ions that a name gives are not always drawn. Unmarked numbers belong to inactive results.

In the first assay the test system is A549-ACTB-RAB5A. In words: phenotypically active (imaging signature differs from DMSO and reproducible) at any of 0.3-9 uM (binary (1 = active, 0 = inactive)); higher = active. Conditions: treatment time: 24 h. The procedure, abridged:
(§1)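 Cells from fifteen gene-edited reporter lines (A549, HepG2 and WPMY1) were treated for 24 h at 0.3, 1, 3 or 9 µM and imaged live, four wells per condition. Features were normalised per well to solvent control wells. A condition deviated if ≥3 of 4 wells passed the 95th percentile of control Euclidean distances and was reproducible if its median replicate Pearson correlation beat the 95th percentile of non-replicates; phenotypic activity needed both.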
`CN1C(=O)CC(C)(c2ccccc2)C1=O` (stereo not drawn) [methsuximide]: the phenotypically active was 0.

As to `O=C(NCCO)c1cc(C(=O)NCCO)cc(C(=O)NCCO)c1`, the phenotypically active was 0.

Consider `CO[C@H]1C=CO[C@@]2(C)Oc3c(C)c(O)c4c(O)c(c5c(nc6cc(C)ccn65)c4c3C2=O)NC(=O)C(C)=CC=C[C@H](C)[C@H](O)[C@@H](C)[C@@H](O)[C@@H](C)[C@H](OC(C)=O)[C@@H]1C` [Rifaximin], for which the phenotypically active was 0.

On to `N#Cc1ccc(C(c2ccc(C#N)cc2)n2cncn2)cc1` [Letrozole], for which the phenotypically active is 0.

Consider `NC(=O)c1cccc(-c2cccc(OC(=O)NC3CCCCC3)c2)c1`, for which the phenotypically active is 0.

As for `O=C(Nc1cccnc1)c1cc(-c2ccnc(F)c2)ccc1OCc1ccccc1`, the phenotypically active was 0.

With `O=C(O)CCCC[C@@H]1SC[C@@H]2NC(=O)N[C@@H]21` [Biotin], the phenotypically active is 0.

For `NS(=O)(=O)c1cc2c(cc1Cl)NC(C(Cl)Cl)NS2(=O)=O` (stereo not drawn) [trichlormethiazide], the phenotypically active was 0.

Regarding `CCn1c(=O)c2cc(C(N)=O)c(N)nc2n(C2CC2)c1=O`, the phenotypically active was 0.

On to `CCCSc1nc2c(c(=O)n1-c1ccccc1)SCC2`, for which the phenotypically active was 0.

For the molecule `COc1cc(C#N)ccc1S(=O)(=O)Nc1ccc2c(c1)cc(C)c(=O)n2C`, the phenotypically active was 0.

Take `CC(C)(C)NC[C@H](O)COc1nsnc1N1CCOCC1` [timolol]: the phenotypically active is 0.

Consider `CC[N+](CC)(CC)CCC(O)(c1ccccc1)C1CCCCC1` (stereo not drawn) [tridihexethyl], for which the phenotypically active is 0.

As for `COC(=O)C1=CO[C@@H](O[C@@H]2O[C@H](CO)[C@@H](O)[C@H](O)[C@H]2O)[C@H]2[C@@H]1C(=O)C[C@@H]2C` [Verbenaline], the phenotypically active was 0.

In the case of `Nc1ncnc2c1ncn2[C@H]1O[C@@H](C(=O)N2CCN(CC(=O)Nc3cccc4c3CNC4=O)CC2)[C@H](O)[C@@H]1O`, the phenotypically active was 0.

For `COc1ccc2cc(CCC(C)=O)ccc2c1` [nabumetone], the phenotypically active was 0.

`CC(C)c1ccc2oc3nc(N)c(C(=O)O)cc3c(=O)c2c1` [Amlexanox]: the phenotypically active is 0.

In the case of `O=C(/C=C/N1C[C@H]2C[C@@H]1CN2c1ccccn1)c1ccccc1O`, the phenotypically active is 0.

For `C#CCN(C)Cc1ccccc1` [pargyline], the phenotypically active is 0.

Regarding `Cc1nc2c(O)cccc2c(=O)[nH]1`, the phenotypically active was 0.

As to `CC(C)Cn1c(=O)n(C)c(=O)c2[nH]cnc21`, the phenotypically active was 0.

Regarding `COc1ccccc1OCC(O)CN1CCN(CC(=O)Nc2c(C)cccc2C)CC1` (stereo not drawn) [ranolazine], the phenotypically active was 0.

In the case of `COC(=O)c1c(C)cc(OC(=O)c2c(C)cc(O)c(C=O)c2O)c(C)c1O` [Atranorin], the phenotypically active is 0.

Consider `CC(C)NCCCC1(C(N)=O)c2ccccc2-c2ccccc21` [indecainide], for which the phenotypically active was 0.

For `O=C1c2ccccc2C(Cc2ccncc2)(Cc2ccncc2)c2ccccc21`, the phenotypically active was 0.

As for `CC1=NN(c2ccc(C(=O)O)cc2)C(=O)/C1=C\c1ccc(-c2cc(C)c(C)cc2[N+](=O)[O-])o1`, the phenotypically active is 0.

On to `CCCC(=O)Nc1ncnc2c1ncn2[C@@H]1O[C@@H]2COP(=O)(O)O[C@H]2[C@H]1OC(=O)CCC` [Dibutyryl-cAMP, sodium salt], for which the phenotypically active is 0.

With `CCO[C@@H](Cc1ccc(OCCc2ccc(OS(C)(=O)=O)cc2)cc1)C(=O)O` [Tesaglitazar], the phenotypically active is 0.

Consider `O=c1[nH]cnc2ccccc12`, for which the phenotypically active is 0.

As to `S=P(N1CC1)(N1CC1)N1CC1` [thiotepa], the phenotypically active was 0.

As to `C[C@](N)(Cc1ccc(O)c(O)c1)C(=O)O` [methyldopa], the phenotypically active was 0.

As to `CC1CCC(C(C)C)C(O)C1` [L-menthol], the phenotypically active is 0.

Regarding `CCCCC1=NC2(CCCC2)C(=O)N1Cc1ccc(-c2ccccc2-c2nnn[nH]2)cc1` [irbesartan], the phenotypically active is 0.

For the molecule `CC(=O)Oc1ccccc1C(=O)O` [aspirin], the phenotypically active was 0.

In the case of `CC(C(=O)O)c1ccc(C(=O)c2cccs2)cc1` (stereo not drawn) [suprofen], the phenotypically active was 0.

`FC(F)OC(F)C(F)(F)F` (stereo not drawn) [desflurane]: the phenotypically active is 0.

Take `CC(C)NCC(O)c1ccc(NS(C)(=O)=O)cc1` (stereo not drawn) [sotalol]: the phenotypically active was 0.

`COc1ccc(C(C)=O)c(O)c1` [2'-Hydroxy-4'-Methoxyacetophenone]: the phenotypically active was 0.

On to `CC(=O)[C@H]1CC[C@H]2[C@@H]3CCC4=CC(=O)CC[C@]4(C)[C@H]3CC[C@]12C` [progesterone], for which the phenotypically active was 0.

The next assay concerns A549-CANX-COX4. Described as above. Conditions: treatment time: 24 h. The procedure, abridged:
as §1
As to `CN1C(=O)CC(C)(c2ccccc2)C1=O` (stereo not drawn) [methsuximide], the phenotypically active is 0.

Take `O=C(NCCO)c1cc(C(=O)NCCO)cc(C(=O)NCCO)c1`: the phenotypically active is 0.

Consider `CO[C@H]1C=CO[C@@]2(C)Oc3c(C)c(O)c4c(O)c(c5c(nc6cc(C)ccn65)c4c3C2=O)NC(=O)C(C)=CC=C[C@H](C)[C@H](O)[C@@H](C)[C@@H](O)[C@@H](C)[C@H](OC(C)=O)[C@@H]1C` [Rifaximin], for which the phenotypically active was 0.

As for `N#Cc1ccc(C(c2ccc(C#N)cc2)n2cncn2)cc1` [Letrozole], the phenotypically active is 0.

As to `NC(=O)c1cccc(-c2cccc(OC(=O)NC3CCCCC3)c2)c1`, the phenotypically active was 0.

In the case of `O=C(Nc1cccnc1)c1cc(-c2ccnc(F)c2)ccc1OCc1ccccc1`, the phenotypically active is 0.

Regarding `O=C(O)CCCC[C@@H]1SC[C@@H]2NC(=O)N[C@@H]21` [Biotin], the phenotypically active is 0.

Regarding `NS(=O)(=O)c1cc2c(cc1Cl)NC(C(Cl)Cl)NS2(=O)=O` (stereo not drawn) [trichlormethiazide], the phenotypically active was 0.

Turning to `CCn1c(=O)c2cc(C(N)=O)c(N)nc2n(C2CC2)c1=O`, the phenotypically active was 0.

In the case of `CCCSc1nc2c(c(=O)n1-c1ccccc1)SCC2`, the phenotypically active was 0.

For the molecule `COc1cc(C#N)ccc1S(=O)(=O)Nc1ccc2c(c1)cc(C)c(=O)n2C`, the phenotypically active is 0.

`CC(C)(C)NC[C@H](O)COc1nsnc1N1CCOCC1` [timolol]: the phenotypically active is 0.

On to `CC[N+](CC)(CC)CCC(O)(c1ccccc1)C1CCCCC1` (stereo not drawn) [tridihexethyl], for which the phenotypically active is 0.

With `COC(=O)C1=CO[C@@H](O[C@@H]2O[C@H](CO)[C@@H](O)[C@H](O)[C@H]2O)[C@H]2[C@@H]1C(=O)C[C@@H]2C` [Verbenaline], the phenotypically active is 0.

With `Nc1ncnc2c1ncn2[C@H]1O[C@@H](C(=O)N2CCN(CC(=O)Nc3cccc4c3CNC4=O)CC2)[C@H](O)[C@@H]1O`, the phenotypically active was 0.

For the molecule `COc1ccc2cc(CCC(C)=O)ccc2c1` [nabumetone], the phenotypically active is 0.

Turning to `CC(C)c1ccc2oc3nc(N)c(C(=O)O)cc3c(=O)c2c1` [Amlexanox], the phenotypically active is 0.

As to `O=C(/C=C/N1C[C@H]2C[C@@H]1CN2c1ccccn1)c1ccccc1O`, the phenotypically active was 0.

For `C#CCN(C)Cc1ccccc1` [pargyline], the phenotypically active was 0.

With `Cc1nc2c(O)cccc2c(=O)[nH]1`, the phenotypically active is 0.

As to `CC(C)Cn1c(=O)n(C)c(=O)c2[nH]cnc21`, the phenotypically active was 0.

Consider `COc1ccccc1OCC(O)CN1CCN(CC(=O)Nc2c(C)cccc2C)CC1` (stereo not drawn) [ranolazine], for which the phenotypically active was 0.

`COC(=O)c1c(C)cc(OC(=O)c2c(C)cc(O)c(C=O)c2O)c(C)c1O` [Atranorin]: the phenotypically active is 0.

As to `CC(C)NCCCC1(C(N)=O)c2ccccc2-c2ccccc21` [indecainide], the phenotypically active was 0.

As to `O=C1c2ccccc2C(Cc2ccncc2)(Cc2ccncc2)c2ccccc21`, the phenotypically active was 0.

For the molecule `CC1=NN(c2ccc(C(=O)O)cc2)C(=O)/C1=C\c1ccc(-c2cc(C)c(C)cc2[N+](=O)[O-])o1`, the phenotypically active was 0.

With `CCCC(=O)Nc1ncnc2c1ncn2[C@@H]1O[C@@H]2COP(=O)(O)O[C@H]2[C@H]1OC(=O)CCC` [Dibutyryl-cAMP, sodium salt], the phenotypically active was 0.

Turning to `CCO[C@@H](Cc1ccc(OCCc2ccc(OS(C)(=O)=O)cc2)cc1)C(=O)O` [Tesaglitazar], the phenotypically active was 0.

Take `O=c1[nH]cnc2ccccc12`: the phenotypically active was 0.

Turning to `S=P(N1CC1)(N1CC1)N1CC1` [thiotepa], the phenotypically active is 0.

As to `C[C@](N)(Cc1ccc(O)c(O)c1)C(=O)O` [methyldopa], the phenotypically active was 0.

With `CC1CCC(C(C)C)C(O)C1` [L-menthol], the phenotypically active was 0.

In the case of `CCCCC1=NC2(CCCC2)C(=O)N1Cc1ccc(-c2ccccc2-c2nnn[nH]2)cc1` [irbesartan], the phenotypically active was 0.

Consider `CC(=O)Oc1ccccc1C(=O)O` [aspirin], for which the phenotypically active is 0.

With `CC(C(=O)O)c1ccc(C(=O)c2cccs2)cc1` (stereo not drawn) [suprofen], the phenotypically active is 0.

Turning to `FC(F)OC(F)C(F)(F)F` (stereo not drawn) [desflurane], the phenotypically active is 0.

As to `CC(C)NCC(O)c1ccc(NS(C)(=O)=O)cc1` (stereo not drawn) [sotalol], the phenotypically active is 0.

On to `COc1ccc(C(C)=O)c(O)c1` [2'-Hydroxy-4'-Methoxyacetophenone], for which the phenotypically active was 0.

Turning to `CC(=O)[C@H]1CC[C@H]2[C@@H]3CCC4=CC(=O)CC[C@]4(C)[C@H]3CC[C@]12C` [progesterone], the phenotypically active is 0.
